Compounds without any hit were thinned out: in the full panel of roughly 83,000, 20% have a hit.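 Single-concentration screen, 48 h exposure, 96-well plates. Endpoint: percent growth. Below 10 = active.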 A number with no mark means an inactive call. The source made the active and inactive calls.
How the values were obtained:
Experiment in all cases: NCI-60 one-dose screen, 48 h (100 = growth as untreated, 0 = no growth, -100 = all killed)
Conditions in all cases: 10 µM unless noted
BT-549 breast = tested on: BT-549 breast
MDA-MB-435 melanoma = tested on: MDA-MB-435 melanoma
SW-620 colon = tested on: SW-620 colon
MCF7 breast = tested on: MCF7 breast
HCT-116 colon = tested on: HCT-116 colon
HCC-2998 colon = tested on: HCC-2998 colon
KM12 colon = tested on: KM12 colon
T-47D breast = tested on: T-47D breast

SMILES | growth (BT-549 breast) | growth (MDA-MB-435 melanoma) | growth (SW-620 colon) | growth (MCF7 breast) | growth (HCT-116 colon) | growth (HCC-2998 colon) | growth (KM12 colon) | growth (T-47D breast)
CCN(CCNc1cc(OC)cc2cccnc12)CCc1ccccc1 | 87.6% | 104% | 70.7% | 0.943% (active) | 59.8% | 88.5% | 85.6% | 
Cc1ccccc1C(c1ccccc1)c1ccccc1C | 86.1% | 105% | 97.7% | 98.8% | 73.2% | 101% | 98.2% | 
COc1ccc(C2CC(n3nnnc3-c3ccccc3)=NN2)cc1 (stereo not given) |  | 50.1% | 50.6% |  | 50.7% | 72.3% | 49.3% | 46.3%
COc1cc(CNC(=O)CCCCC[P+](c2ccccc2)(c2ccccc2)c2ccccc2)c(OC)c2c1OCO2 | 37.8% | 39% | 70.7% | 67.4% | 50.4% | 57.6% | 45.6% | 
CN(C)Cc1c(-c2ccccc2)[nH]c2ccccc12 | 75.3% | 105% | 99.6% | 81.8% | 67.9% | 98.2% | 96.7% | 
CCCCCCCCCCCCCCCCCCOc1ccccc1N | -5.26% (active) | 78.7% | 98.7% | 75.4% | 44% | 88.8% | 39.8% | 
CS(=O)(=O)Nc1cc(-c2ccc3ncnc(Nc4ccc5[nH]ncc5c4)c3c2)cnc1Cl | 69.3% | 75% | 90.8% | 38.5% | 92.2% | 92% |  | 
CCN1C(=O)N(CC)C2NC(SC)=NC21 (stereo not given) | 103% | 102% | 97.6% | 99.3% | 104% | 99.3% | 102% | 
O=C(/C=C\c1ccc(OCCCCCC[P+](c2ccccc2)(c2ccccc2)c2ccccc2)cc1)c1ccc2c(c1)OCCO2 | -16.9% (active) | -29.8% (active) | -41.4% (active) | 5.09% (active) | -73.1% (active) | 32.5% | -76.4% (active) | 
CCN(CC)S(=O)(=O)c1cccc([N+](=O)[O-])c1 | 79.1% | 99% | 100% | 103% | 80.7% | 101% | 108% | 
COc1cccc(C(Cc2ccccc2)Nc2ccccc2)c1OC (stereo not given) |  | 105% | 95.1% | 102% | 77% | 91.2% | 99.6% | 80.6%
COc1cc(NCC(O)CN(CC(C)C)C2CCCC2)c2ncccc2c1 (stereo not given) |  | 107% | 70.5% | 24.1% | 68% | 97.3% | 87% | 
COc1cc(NCCCN(CC(C)C)CC(C)C)c2ncccc2c1 | 80.4% | 115% | 67.4% | -43.4% (active) | 62% | 86.4% | 84.7% | 
COc1cccc2cc(-c3cc4ccccc4[nH]3)/c(=N/C(=S)Nc3ccc(C)cc3)oc12 | 89.6% | 85.1% | 78% | 74% | 49.3% | 99.9% | 70.9% | 
